We go through 7 molecules from PubChem BioAssay AID2254 (The Scripps Research Institute Molecular Screening Center, 2010).

A short description of the assay: human RBBP9 inhibitor potency, late-stage follow-up, biochemical, gel-based ABPP, IC50 (AID 2254). As to conditions: fluorophosphonate probe labeling of RBBP9.

Unmarked numbers belong to inactive results. The rule behind the calls is not given here.

`C/C(=N\OC(=O)c1ccc(Cl)cc1)c1nccs1`: the IC50 was over 100 µM.
The figure for `C/C(=N\OC(=O)C1CCCCC1)c1nccs1` is over 100 µM; for `C/C(=N\OC(=O)c1ccc(F)cc1)c1nccs1` it is over 100 µM.
As to `COc1ccc(C(=O)O/N=C(\C)c2nccs2)cc1`, the IC50 is over 100 µM.
The figure for `C/C(=N\OC(=O)c1ccccc1)c1nccs1` is over 100 µM; for `CC1=CC(=NOC(=O)/C=C/c2ccccc2)C=C(C)C1=O` it is over 100 µM; for `COc1ccc(C(=O)ON=C2C=C(C)C(=O)C(C)=C2)cc1` it is over 100 µM.
